Reference: PubChem BioAssay (EPA / NIEHS)
Results filed as inconclusive are left out. Some compounds were tested as several samples or in several runs, with calls that do not always agree. Calls of active or inactive are those of the source. How the source made its calls, unless noted: active means hit-call score of the fitted dose curve at least 0.9, where 1 is the maximum; inconclusive means response in the unintended direction; inactive means score below 0.9.

Tests used:
[1] = read-out: UDP glucuronosyltransferase (UGT1A6), UGT1A6 (gene 54578); test: LTEA_HepaRG_UGT1A6: Life Technologies and Expression Analysis (LTEA) Assay for UDP glucuronosyltransferase (UGT1A6) using HepaRG (AID 2283539; active means hit-call score of the fitted dose curve at least 0.9, where 1 is the maximum; inactive means score below 0.9); settings: mRNA level, 48 h; actives raise or lower the signal
Summary of the method: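 HepaRG, 48 h post-plating switch to serum-free induction medium; chemical 48 h, 100 uM top, half-log x8, duplicate, 0.5% DMSO. Phenobarbital 1mM induction control. UGT1A6 mRNA by TaqMan qRT-PCR; gain/loss fit vs DMSO.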

[2] = read-out: X-box binding protein 1 (XBP1), XBP1 (gene 7494); test: LTEA_HepaRG_XBP1: Life Technologies and Expression Analysis (LTEA) Assay for X-box binding protein 1 (XBP1) using HepaRG (AID 2283540; active means hit-call score of the fitted dose curve at least 0.9, where 1 is the maximum; inactive means score below 0.9); settings: mRNA level, 48 h; actives raise or lower the signal
Summary of the method: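 Transcript levels of XBP1, measured by qRT-PCR and normalised to three housekeeping genes, were fitted bidirectionally relative to 0.5% DMSO controls. Human HepaRG cells received eight-point half-log dilutions from 100 uM for 48 h.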

[3] = ATG_XTT_Cytotoxicity: Cytotoxicity Assessment in the Attagene TRANS-FACTORIAL HepG2 Assay (AID 2283584)
Summary of the method: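 Cells: human HepG2, transiently transfected with MRTU reporter constructs. Exposure 24 h. Readout: XTT, cell number. Baseline/neg ctrl DMSO; loss-of-signal scored.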

[4] = target: Cellular tumor antigen p53 (Homo sapiens) (UniProt P04637); test: TOX21_p53_BLA_p2_ratio: Tox21 HCT-116 p53 Agonism Beta-lactamase Assay, Ratio, Phase 2 (AID 2283592)
Chain of Cellular tumor antigen p53 (Homo sapiens) (P04637 whole entry, looked up): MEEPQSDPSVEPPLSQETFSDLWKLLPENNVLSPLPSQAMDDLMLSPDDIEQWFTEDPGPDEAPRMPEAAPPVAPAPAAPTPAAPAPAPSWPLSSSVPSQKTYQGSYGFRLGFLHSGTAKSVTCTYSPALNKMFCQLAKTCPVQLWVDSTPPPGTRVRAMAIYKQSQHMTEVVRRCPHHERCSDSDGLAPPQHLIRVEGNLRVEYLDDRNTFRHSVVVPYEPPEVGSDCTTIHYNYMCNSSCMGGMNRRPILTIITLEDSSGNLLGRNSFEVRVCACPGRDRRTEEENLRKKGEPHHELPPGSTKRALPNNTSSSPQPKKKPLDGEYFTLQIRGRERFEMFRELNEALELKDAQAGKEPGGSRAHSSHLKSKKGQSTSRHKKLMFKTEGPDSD
Summary of the method: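 Plated HCT116 p53-bla cells (4000/well) received compound after 5 h, then 16 h at 37C/5% CO2. CCF4-AM added, 2 h RT. Ratio of 460 to 530 nm emission taken as the p53 reporter signal.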

[5] = TOX21_p53_BLA_p3_viability: Viability Assessment in the Tox21 HCT-116 p53 Agonism Beta-lactamase Assay, Phase 3 (AID 2283593);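 further: cells exposed to compound for 16 h before reading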
Summary of the method: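 Cellular ATP was quantified by CellTiter-Glo luminescence, read after 30 min at room temperature. Beforehand, HCT116 cells (4000/well) received compound 5 h post-seeding, 217-fold diluted from DMSO, then incubated 16 h at 37C.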

[6] = target: Cellular tumor antigen p53 (Homo sapiens) (UniProt P04637); test: TOX21_p53_BLA_p5_ratio: Tox21 HCT-116 p53 Agonism Beta-lactamase Assay, Ratio, Phase 5 (AID 2283599)
Summary of the method: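 Beta-lactamase reporter ratio (blue 460 nm over green 530 nm, 405 nm excitation) after 2 h CCF4-AM loading, in HCT-116 cells exposed 16 h at 37 C to compounds pinned at 217-fold dilution. Increases relative to DMSO baseline scored.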

[7] = TOX21_p53_BLA_p5_viability: Viability Assessment in the Tox21 HCT-116 p53 Agonism Beta-lactamase Assay, Phase 5 (AID 2283600)
Summary of the method: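 Workflow: seed 4000 cells per well, wait 5 h, add compounds (DMSO, 217-fold dilution), incubate 16 h, load CCF4-AM 2 h, add CellTiter-Glo, read luminescence after 30 min.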

[8] = target: Cellular tumor antigen p53 (Homo sapiens) (UniProt P04637); test: TOX21_p53_BLA_p4_ratio: Tox21 HCT-116 p53 Agonism Beta-lactamase Assay, Ratio, Phase 4 (AID 2283601)
Summary of the method: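 Signal is the blue/green (460nm/530nm) ratio of cleaved versus uncleaved CCF4-AM substrate, read after 2 h substrate loading. Cells were HCT116 carrying the p53-responsive beta-lactamase reporter, dosed 16 h at 37C, 5% CO2; CellTiter-Glo measured in parallel.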

[9] = Tanguay_ZF_120hpf_MORT_legacy: (Legacy) Oregon State University Tanguay Lab 120 Hour Post-fertilization zebrafish Assay for Mortality (AID 2283633)
Summary of the method: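 5D WT zebrafish, chorion removed 4 hpf; 1 embryo/well from 6 hpf; static exposure to 120 hpf, 28C, dark, sealed. Final DMSO 0.64%. Readout: binary mortality, brightfield, 24 + 120 hpf; DMSO as negative control.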

[10] = Tanguay_ZF_120hpf_AXIS_legacy: (Legacy) Oregon State University Tanguay Lab 120 Hour Post-fertilization zebrafish Assay for Body Axis Malformation (AID 2283635);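 on AC50: potency for an increased fraction of larvae scored with body axis malformation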
Summary of the method: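 Chorion is removed with pronase at 4 hpf, then single 6 hpf embryos are dosed (final DMSO 0.64%) and held statically at 28C in sealed, foil-covered plates. At 120 hpf body axis malformation is recorded as present or absent.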

[11] = Tanguay_ZF_120hpf_EYE_legacy: (Legacy) Oregon State University Tanguay Lab 120 Hour Post-fertilization zebrafish Assay for Eye Malformation (AID 2283636);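 further: binary presence or absence of eye malformation scored by brightfield in 120 hpf larvae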
Summary of the method: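 Binary brightfield scoring of eye defects at 120 hpf after static exposure from 6 hpf of single pronase-dechorionated wild-type embryos (28C, 0.64% DMSO). Non-mortality endpoints omitted where embryos died; fit vs DMSO.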

[12] = Tanguay_ZF_120hpf_SNOU_legacy: (Legacy) Oregon State University Tanguay Lab 120 Hour Post-fertilization zebrafish Assay for Snout Malformation (AID 2283637)
Summary of the method: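 Binary snout-malformation call at 120 hpf in wild-type 5D embryos, chorion removed by pronase, under static exposure from 6 hpf at 28C (0.64% DMSO). Embryos dying by 24 or 120 hpf excluded.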

[13] = Tanguay_ZF_120hpf_JAW_legacy: (Legacy) Oregon State University Tanguay Lab 120 Hour Post-fertilization zebrafish Assay for Jaw Malformation (AID 2283638);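 on AC50: active means more embryos with jaw malformation than DMSO controls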
Summary of the method: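 Steps: dechorionate 4 hpf embryos (pronase); plate 1/well at 6 hpf; add test chemical, 0.64% DMSO final; seal, cover, hold at 28C statically to 120 hpf; score jaw defect presence/absence microscopically. Dead embryos not scored.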

[14] = Tanguay_ZF_120hpf_OTIC_legacy: (Legacy) Oregon State University Tanguay Lab 120 Hour Post-fertilization zebrafish Assay for Otic Vesicle Malformation (AID 2283639)
Summary of the method: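 Statically exposed wild-type 5D zebrafish embryos, kept sealed and dark at 28C through 120 hours post fertilization, were examined by brightfield microscopy for otic vesicle defects. Responses were recorded as present or absent and analysed relative to DMSO.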

[15] = Tanguay_ZF_120hpf_PE_legacy: (Legacy) Oregon State University Tanguay Lab 120 Hour Post-fertilization zebrafish Assay for Pericardial Edema (AID 2283640);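 on AC50: potency for increased incidence of pericardial edema versus DMSO baseline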
Summary of the method: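 Embryos from wild-type 5D adults were staged, then dosed in 0.64% DMSO. They were kept sealed in the dark at 28C until 120 hpf. Pericardial edema was then recorded as present or absent.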

[16] = TOX21_p53_BLA_p2_viability: Viability Assessment in the Tox21 HCT-116 p53 Agonism Beta-lactamase Assay, Phase 2 (AID 2283591);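 further: compound exposure lasted 16 h at 37 °C; actives lower the ATP signal meaning cytotoxicity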
Summary of the method: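 Cytotoxicity readout: CellTiter-Glo ATP luminescence, 30 min at room temperature, after the beta-lactamase read. Cells were HCT116 exposed 16 h at 37C to compounds pin-transferred at 217-fold dilution from DMSO stocks.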

[17] = target: Cellular tumor antigen p53 (Homo sapiens) (UniProt P04637); test: TOX21_p53_BLA_p3_ratio: Tox21 HCT-116 p53 Agonism Beta-lactamase Assay, Ratio, Phase 3 (AID 2283596)
Summary of the method: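 Cells were seeded at 4000/well, rested 5 h at 37C, then dosed with DMSO compound solutions (217-fold dilution) for 16 h. CCF4-AM substrate was loaded for 2 h at room temperature, and the 460/530 nm emission ratio was fitted for gain of signal versus DMSO.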

[18] = TOX21_p53_BLA_p4_viability: Viability Assessment in the Tox21 HCT-116 p53 Agonism Beta-lactamase Assay, Phase 4 (AID 2283597);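 further: hits lower the luminescence signal meaning cytotoxicity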
Summary of the method: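 Readout: ATP luminescence (CellTiter-Glo), measured 30 min after reagent addition at RT. The reagent followed a 2 h CCF4-AM incubation, and the cells had been exposed to compound for 16 h at 37C.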

[19] = Tanguay_ZF_120hpf_YSE_legacy: (Legacy) Oregon State University Tanguay Lab 120 Hour Post-fertilization zebrafish Assay for Yolk Sac Edema (AID 2283634)
Summary of the method: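 Dechorionate (pronase, 4 hpf) → place one 6 hpf embryo per well → static compound exposure, sealed and foil-covered, 28C, to 120 hpf → record yolk sac edema as present or absent. Final DMSO 0.64%.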

[20] = LTEA_HepaRG_LDH_cytotoxicity: Cytotoxicity Assessment in the Life Technologies and Expression Analysis (LTEA) Assay (AID 2283563);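 on AC50: LDH activity released into spent culture medium as a marker of cell death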
Summary of the method: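 Cells were thawed and plated for 48 h. Medium was then replaced with serum-free induction medium. Chemicals (8 half-log points, maximum 100 uM, 0.5% DMSO) were added in duplicate for 48 h, after which spent medium was assayed for LDH.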

Measured: AC50

Cc1ccc(C)c(O)c1
not listed: [16] | [17] | [18] | [19] | [20]
inactive: all other assays above

C[C@](N)(Cc1ccc(O)c(O)c1)C(=O)O
not listed: [5] | [19] | [20]
inactive: all other assays above

CC/C(=C\C(=N/O)C(N)=O)C(C)[N+](=O)[O-] (stereo not given)
not listed: [4] | [5] | [7] | [16] | [17] | [19] | [20]
inactive: all other assays above

CC(C)CCCCCCOC(=O)c1ccc(C(=O)OCCCCCCC(C)C)c(C(=O)OCCCCCCC(C)C)c1
not listed: [3] | [4] | [7] | [8] | [20]
inactive: all other assays above

Cc1[nH]cnc1C[C@H]1CCc2c(C)c3ccccc3n2C1=O
active: [2] 10.4 µM | [20] 27.6 µM | [17] 63.9 µM | [18] 41 µM
inactive: [3] | [4] | [18] | [6] | [7] | [8] | [9] | [19] | [10] | [11] | [12] | [13] | [15]

O=C(O)CC(O)C(=O)O (stereo not given)
not listed: [1] | [5] | [14] | [19]
inactive: all other assays above

COc1ccc(/C=C/S(=O)(=O)NC(=O)c2ccc(C)cc2Cl)cc1
active: [4] 28 µM | [6] 29.5 µM | [8] 21.2 µM
inactive: [1] | [2] | [3] | [7] | [9] | [12] | [13] | [14] | [15]

O=P(OC(CCl)CCl)(OC(CCl)CCl)OC(CCl)CCl
inactive: [2] | [3] | [4] | [6] | [7] | [8] | [9]
active: [1] 10.1 µM | [18] 53.8 µM | [10] 35.3 µM | [11] 36.7 µM | [12] 25.9 µM | [13] 36.3 µM | [14] 34.7 µM | [15] 28.2 µM
